From PubChem BioAssay (NCI)
The panel holds about 83,000 compounds, 20% with a hit somewhere; the sample as a whole holds those more often.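 Step 1: grow cells in 96-well plates. Step 2: add test compound at a single concentration. Step 3: incubate 48 h. Step 4: record percent growth.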 Active and inactive are the calls of the source. How the source made its calls: active means growth percent below 10; inactive means the rest.

Experiments:
Experiment in all cases: NCI-60 one-dose screen, 48 h (100 = growth as untreated, 0 = no growth, -100 = all killed)
Conditions in all cases: 10 µM
SN12C renal = system: SN12C renal
UO-31 renal = system: UO-31 renal
TK-10 renal = system: TK-10 renal
ACHN renal = system: ACHN renal
CAKI-1 renal = system: CAKI-1 renal
A498 renal = system: A498 renal
CCRF-CEM leukemia = system: CCRF-CEM leukemia
MOLT-4 leukemia = system: MOLT-4 leukemia
SR leukemia = system: SR leukemia
RPMI-8226 leukemia = system: RPMI-8226 leukemia
OVCAR-8 ovarian = system: OVCAR-8 ovarian
OVCAR-5 ovarian = system: OVCAR-5 ovarian
OVCAR-4 ovarian = system: OVCAR-4 ovarian
SK-OV-3 ovarian = system: SK-OV-3 ovarian
IGROV1 ovarian = system: IGROV1 ovarian
OVCAR-3 ovarian = system: OVCAR-3 ovarian
HS 578T breast = system: HS 578T breast
NCI/ADR-RES ovarian = system: NCI/ADR-RES ovarian
EKVX NSCLC = system: EKVX NSCLC

Measured: growth

COc1cc2ccnc(C=O)c2cc1OC
active: CCRF-CEM leukemia -3.23% | SR leukemia 1.19%
inactive: SN12C renal 77.8% | UO-31 renal 13.8% | TK-10 renal 50.4% | ACHN renal 51.2% | CAKI-1 renal 47.5% | A498 renal 111% | MOLT-4 leukemia 29.7% | RPMI-8226 leukemia 50.6% | OVCAR-8 ovarian 44.2% | OVCAR-5 ovarian 93.1% | OVCAR-4 ovarian 80.9% | SK-OV-3 ovarian 106% | IGROV1 ovarian 70.5% | OVCAR-3 ovarian 24.9% | HS 578T breast 93.4% | NCI/ADR-RES ovarian 54.4%

COc1ccc(Cn2cc3c(c2-c2cc(OC)c(OC)c(OC)c2)CCc2cnoc2-3)cc1[N+](=O)[O-]
active: SK-OV-3 ovarian -12.7% | IGROV1 ovarian 9.29% | OVCAR-3 ovarian -23.6% | HS 578T breast 3.07% | NCI/ADR-RES ovarian 5.02%
inactive: SN12C renal 43.4% | UO-31 renal 36.9% | TK-10 renal 76.4% | ACHN renal 60.4% | CAKI-1 renal 16.1% | A498 renal 45.2% | CCRF-CEM leukemia 22% | MOLT-4 leukemia 30% | SR leukemia 22% | RPMI-8226 leukemia 27.9% | OVCAR-8 ovarian 48.7% | OVCAR-5 ovarian 58.6% | OVCAR-4 ovarian 47%

COc1cccc(C(=O)NNc2nc(N3CCOCC3)nc(N3CCN(C(c4ccccc4)c4ccccc4)CC3)n2)c1
inactive: SN12C renal 75.3% | TK-10 renal 86.7% | ACHN renal 76.3% | CAKI-1 renal 44.7% | A498 renal 51.3% | MOLT-4 leukemia 63.2% | SR leukemia 65.6% | RPMI-8226 leukemia 71.2% | OVCAR-8 ovarian 82.5% | OVCAR-5 ovarian 94.1% | OVCAR-4 ovarian 73.4% | IGROV1 ovarian 67.4% | OVCAR-3 ovarian 74.6% | HS 578T breast 80.1% | NCI/ADR-RES ovarian 84.3%

CC(=O)c1c(O)cc2c3c1OC(C)(C)C1CCC(C)(CC31)O2 (stereo unspecified)
inactive: SN12C renal 99.6% | UO-31 renal 77.8% | TK-10 renal 110% | ACHN renal 95.1% | CAKI-1 renal 89.5% | A498 renal 76% | CCRF-CEM leukemia 106% | MOLT-4 leukemia 78.9% | SR leukemia 86.7% | RPMI-8226 leukemia 54.4% | OVCAR-8 ovarian 86.3% | OVCAR-5 ovarian 97.7% | OVCAR-4 ovarian 89.6% | SK-OV-3 ovarian 97.6% | IGROV1 ovarian 96.2% | OVCAR-3 ovarian 93.8% | HS 578T breast 115% | NCI/ADR-RES ovarian 89.6%

CCCCCCCOc1cccc(/C=C2/C(=O)N=C3SCCCN32)c1
inactive: EKVX NSCLC 74.2% | UO-31 renal 61.9% | TK-10 renal 75.7% | ACHN renal 79.2% | CAKI-1 renal 84.9% | A498 renal 97.6% | CCRF-CEM leukemia 60.4% | MOLT-4 leukemia 50.2% | SR leukemia 47.9% | RPMI-8226 leukemia 40.8% | OVCAR-5 ovarian 91.2% | OVCAR-4 ovarian 63.1% | SK-OV-3 ovarian 88% | IGROV1 ovarian 79.9% | OVCAR-3 ovarian 50.9% | HS 578T breast 91.4% | NCI/ADR-RES ovarian 56.8%

Cc1cc(=O)oc2cc(OCc3cn(CC(O)CO)nn3)ccc12 (stereo unspecified)
inactive: EKVX NSCLC 97% | SN12C renal 102% | TK-10 renal 105% | ACHN renal 105% | CAKI-1 renal 109% | CCRF-CEM leukemia 92.5% | MOLT-4 leukemia 98.6% | SR leukemia 97.9% | RPMI-8226 leukemia 92.9% | OVCAR-8 ovarian 103% | OVCAR-5 ovarian 113% | OVCAR-4 ovarian 116% | SK-OV-3 ovarian 100% | IGROV1 ovarian 107% | OVCAR-3 ovarian 117% | HS 578T breast 27% | NCI/ADR-RES ovarian 105%
active: A498 renal -3.54%

N#CN1CC[C@H](C(=O)Nc2ncc(-c3ccncc3)s2)C1
inactive: CAKI-1 renal 10% | IGROV1 ovarian 12.5%
active: EKVX NSCLC 1.46% | UO-31 renal 8.4% | TK-10 renal -24.9% | ACHN renal 6.59% | A498 renal -49.4% | CCRF-CEM leukemia 7.15% | MOLT-4 leukemia -20.4% | SR leukemia 1.53% | RPMI-8226 leukemia 7.02% | OVCAR-8 ovarian 2.72% | OVCAR-5 ovarian 5.32% | OVCAR-4 ovarian 3.57% | SK-OV-3 ovarian 2.96% | OVCAR-3 ovarian -22.1% | HS 578T breast 2.54% | NCI/ADR-RES ovarian 5.43%

CCOC(=O)c1cc(-c2ccccc2)nc(N)n1
inactive: SN12C renal 94.6% | UO-31 renal 79.1% | TK-10 renal 127% | CAKI-1 renal 94% | A498 renal 86.5% | CCRF-CEM leukemia 98.7% | MOLT-4 leukemia 108% | SR leukemia 106% | RPMI-8226 leukemia 99.6% | OVCAR-8 ovarian 103% | OVCAR-5 ovarian 98.2% | OVCAR-4 ovarian 107% | IGROV1 ovarian 103% | OVCAR-3 ovarian 109% | HS 578T breast 92.5% | NCI/ADR-RES ovarian 100%

Nc1ncncc1-c1ccc(F)cc1
inactive: SN12C renal 107% | UO-31 renal 103% | TK-10 renal 116% | CAKI-1 renal 98.5% | A498 renal 95.2% | CCRF-CEM leukemia 109% | MOLT-4 leukemia 98.4% | SR leukemia 127% | RPMI-8226 leukemia 109% | OVCAR-8 ovarian 107% | OVCAR-5 ovarian 115% | OVCAR-4 ovarian 107% | SK-OV-3 ovarian 108% | IGROV1 ovarian 110% | OVCAR-3 ovarian 111% | HS 578T breast 113% | NCI/ADR-RES ovarian 107%

Cc1ccc(S(=O)(=O)Nc2cccc3[nH]c(C(F)(F)F)nc23)cc1
inactive: SN12C renal 47.8% | UO-31 renal 45.1% | TK-10 renal 36.7% | ACHN renal 49.8% | CAKI-1 renal 25.9% | A498 renal 13.7% | CCRF-CEM leukemia 13.6% | MOLT-4 leukemia 31.7% | SR leukemia 10.8% | OVCAR-8 ovarian 31% | OVCAR-5 ovarian 35.3% | OVCAR-4 ovarian 36% | IGROV1 ovarian 51.4% | HS 578T breast 24.4%
active: RPMI-8226 leukemia -3.69% | SK-OV-3 ovarian 4.74% | OVCAR-3 ovarian 4.74% | NCI/ADR-RES ovarian 4.81%

CCOC(=O)Nc1ccc2c(c1)C(=O)N(CC)c1ccccc1O2
active: A498 renal -4.82% | SR leukemia 8.37% | OVCAR-8 ovarian 7.22% | OVCAR-3 ovarian -7.48% | NCI/ADR-RES ovarian 8.14%
inactive: EKVX NSCLC 32.8% | UO-31 renal 53.7% | TK-10 renal 74.8% | ACHN renal 35.6% | CAKI-1 renal 31.1% | CCRF-CEM leukemia 13.5% | MOLT-4 leukemia 14.5% | RPMI-8226 leukemia 12.4% | OVCAR-5 ovarian 74% | OVCAR-4 ovarian 43.7% | SK-OV-3 ovarian 23.2% | IGROV1 ovarian 32.1% | HS 578T breast 46%

C[N+]1(CC2CO2)CCCCCC1 (stereo unspecified)
inactive: SN12C renal 102% | UO-31 renal 93.4% | TK-10 renal 114% | ACHN renal 101% | CAKI-1 renal 100% | A498 renal 87.8% | CCRF-CEM leukemia 109% | MOLT-4 leukemia 112% | SR leukemia 106% | RPMI-8226 leukemia 103% | OVCAR-8 ovarian 106% | OVCAR-5 ovarian 95.9% | OVCAR-4 ovarian 94.3% | SK-OV-3 ovarian 113% | IGROV1 ovarian 112% | OVCAR-3 ovarian 104% | HS 578T breast 114% | NCI/ADR-RES ovarian 113%

CCN(CC)CCn1c(=N)n(CC(O)c2ccc(Cl)c(Cl)c2)c2ccccc21 (stereo unspecified)
inactive: SN12C renal 83.3% | UO-31 renal 64.3% | TK-10 renal 87.1% | ACHN renal 71.5% | CAKI-1 renal 75.4% | A498 renal 52.5% | MOLT-4 leukemia 79.7% | SR leukemia 26.4% | RPMI-8226 leukemia 68.1% | OVCAR-8 ovarian 92.6% | OVCAR-5 ovarian 102% | OVCAR-4 ovarian 69% | SK-OV-3 ovarian 92.3% | IGROV1 ovarian 90.1% | OVCAR-3 ovarian 96.7% | HS 578T breast 80.5% | NCI/ADR-RES ovarian 88.6%
